# Assay results: PubChem BioAssay (Tox21)
# Where “and” joins values, the source holds several entries; their conditions need not be identical. Equal values may be shown once. A number with no mark means an inactive call. Inconclusive results are not listed. A call without a number means that no potency is given here. Calls of active or inactive are those of the source. Unless noted, calls come from the whole dose curve; as a rule, active = well fitted curve in the direction sought with a large enough effect in the repeat runs; inconclusive = weak or mixed curves; inactive = no such curve, though single readings can be large; an effect the other way counts as inactive or inconclusive.
# Tests used:
# [1] = target: Thyrotropin receptor (Homo sapiens) (UniProt P16473); test: qHTS assay to identify small molecule agonists of the thyroid stimulating hormone receptor (TSHR) signaling pathway (AID 1224843; calls by dose curve; note: nearly all actives have a fitted effect of over 45% in size; note: potency is the fitted concentration of half-maximal effect)
# How it was run: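 Cell line HEK293 with TSHR; density 800/well. Exposure 30 min RT. Readout HTRF cAMP (cAMP-d2/anti-cAMP-cryptate), 1 h RT before reading.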
# [2] = qHTS assay to identify small molecule agonists of the hypoxia (HIF-1) signaling pathway - cell viability counter screen (AID 1224844; calls by dose curve; note: nearly all actives have a fitted effect of over 50% in size; note: potency is the fitted concentration of half-maximal effect)
# How it was run: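 Multiplexed with the HRE beta-lactamase assay, this viability read used CellTiter-Glo luminescence (30 min, RT) on HRE-bla ME-180 cells treated 17 hrs with compounds in 0.5% dialyzed FBS medium.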
# [3] = qHTS assay to identify small molecule agonists of H2AX (AID 1224845; active = well fitted activation curve with a large enough effect in the signal ratio in the repeat runs, not every such curve was filed as active; the % refers to the signal ratio)
# How it was run: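 Wild-type CHO-K1 cells plated overnight, then exposed 3 hr at 37C to compounds at 15 concentrations (0.76% DMSO). Lysed, then HTRF anti-pH2AX(S139)-cryptate/anti-H2AX-d2 detection after 24 hr at room temperature; emissions 665 and 620 nm.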
# [4] = qHTS RealTime-Glo MT Cell Viability Assay in HepG2 cells - 24 hour (AID 1224867); note: nearly all actives have a fitted effect of over 50% in size; note: potency is the fitted concentration of half-maximal effect
# How it was run: (§1)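 Cell number in HepG2 cultures estimated from NanoLuc luminescence generated by metabolic reduction of a prosubstrate by living cells. The homogeneous, nonlytic format allowed repeated reads at 0, 8, 16, 24, 32 and 40 h of compound exposure.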
# [5] = qHTS RealTime-Glo MT Cell Viability Assay in HEK293 cells - 32 hour (AID 1224868); note: nearly all actives have a fitted effect of over 50% in size; note: potency is the fitted concentration of half-maximal effect
# How it was run: (§2)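 Homogeneous bioluminescent viability format in HEK293 cells (600 cells/well). Following 5 h at 37 C/5% CO2, 23 nL compound was pintooled; the signal was measured repeatedly during 40 h incubation.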
# [6] = A CellTox Green Cytotoxicity Assay to monitor cytotoxicity in HEK293 cells - 0 hour (AID 1224869); note: nearly all actives have a fitted effect of over 50% in size
# How it was run: (§3)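 Seeding of HEK293 cells together with cytotoxicity dye preceded a 5 h incubation at 37 C/5% CO2. Test compounds in DMSO were then added and fluorescence monitored across 40 h.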
# [7] = qHTS RealTime-Glo MT Cell Viability Assay in HepG2 cells - 40 hour (AID 1224870); note: nearly all actives have a fitted effect of over 50% in size; note: potency is the fitted concentration of half-maximal effect
# How it was run: (§4)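 HepG2 cells mixed with RealTime-Glo MT reagents (NanoLuc plus cell-permeant prosubstrate) were seeded at 600 cells/well, incubated 5 h at 37 C/5% CO2, then pinned with compounds in DMSO; nonlytic luminescence tracked viability during 40 h treatment.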
# [8] = A CellTox Green Cytotoxicity Assay to monitor cytotoxicity in HEK293 cells - 40 hour (AID 1224871); note: nearly all actives have a fitted effect of over 45% in size; note: potency is the fitted concentration of half-maximal effect
# How it was run: as §3
# [9] = qHTS RealTime-Glo MT Cell Viability Assay in HEK293 cells - 16 hour (AID 1224872); note: nearly all actives have a fitted effect of over 50% in size; note: potency is the fitted concentration of half-maximal effect
# How it was run: as §2
# [10] = qHTS RealTime-Glo MT Cell Viability Assay in HepG2 cells - 8 hour (AID 1224873); note: nearly all actives have a fitted effect of over 55% in size
# How it was run: as §4
# [11] = qHTS RealTime-Glo MT Cell Viability Assay in HEK293 cells - 40 hour (AID 1224874); details: RealTime-Glo luminescence; max response: stronger effect = lower value; note: nearly all actives have a fitted effect of over 50% in size; note: potency is the fitted concentration of half-maximal effect
# How it was run: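 Tox21 screen in HEK293 using RealTime-Glo MT chemistry, with cells and reagent co-dispensed. Luminescence proportional to viable cell number was captured at intervals during 40 h compound exposure at 37 C.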
# [12] = A CellTox Green Cytotoxicity Assay to monitor cytotoxicity in HEK293 cells - 24 hour (AID 1224875); note: nearly all actives have a fitted effect of over 45% in size; note: potency is the fitted concentration of half-maximal effect
# How it was run: as §3
# [13] = A CellTox Green Cytotoxicity Assay to monitor cytotoxicity in HepG2 cells - 16 hour (AID 1224876); note: nearly all actives have a fitted effect of over 45% in size
# How it was run: (§5)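 Nonlytic assay: viable cells exclude the dye, so fluorescence scales with cell death. HepG2 at 600 cells/well, compounds added after 5 h, signal read across 40 h.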
# [14] = qHTS RealTime-Glo MT Cell Viability Assay in HepG2 cells - 32 hour (AID 1224877); note: nearly all actives have a fitted effect of over 55% in size; note: potency is the fitted concentration of half-maximal effect
# How it was run: as §1
# [15] = A CellTox Green Cytotoxicity Assay to monitor cytotoxicity in HepG2 cells - 24 hour (AID 1224878); note: nearly all actives have a fitted effect of over 45% in size; note: potency is the fitted concentration of half-maximal effect
# How it was run: as §5
# [16] = qHTS assay to identify small molecule agonists of the hypoxia (HIF-1) signaling pathway (AID 1224846; active = well fitted activation curve with a large enough effect in the signal ratio in the repeat runs, not every such curve was filed as active; the % refers to the signal ratio)
# How it was run: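 Hypoxia-pathway activation was scored as increased beta-lactamase from an HRE-controlled reporter in ME-180 cells; plated at 2,000 cells per well with 0.5% dialyzed FBS, they were exposed 17 hrs to compounds and then given CCF4-AM.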
# [17] = qHTS assay to identify small molecule agonists of H2AX - cell viability counter screen (AID 1224847; calls by dose curve; note: nearly all actives have a fitted effect of over 30% in size; note: potency is the fitted concentration of half-maximal effect)
# How it was run: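 CHO-K1 wt, 1000 cells/well, o/n 37C; cpds 15 conc, 3 h 37C, 0.76% DMSO; CellTiter-Glo, 30 min RT, luminescence.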
# [18] = qHTS assay to identify small molecule antagonists of the estrogen related receptor (ERR) signaling pathway from Tox21 library (AID 1224848); note: nearly all actives have a fitted effect of over 50% in size; note: potency is the fitted concentration of half-maximal effect
# How it was run: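 Screening used an ERR reporter line supplied by NTP, exposed for 18 h at 37 C to library compounds delivered in DMSO. Signal was luciferase luminescence developed with ONE-Glo at room temperature for 30 min.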
# [19] = qHTS assay to identify small molecule agonists of the estrogen related receptor (ERR) signaling pathway from Tox21 library (AID 1224849; calls by dose curve; note: nearly all actives have a fitted effect of over 15% in size); details: ERR reporter cell line, ONE-Glo luciferase, 18 h; at 92.4 µM (top of the series) unless noted
# How it was run: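 Six hours post-seeding at 37 C/5% CO2, ERR cells receive DMSO-solubilised compounds; after 18 h at 37 C, ONE-Glo reagent is applied and luminescence recorded.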
# [20] = A CellTox Green Cytotoxicity Assay to monitor cytotoxicity in HepG2 cells - 40 hour (AID 1224879); note: nearly all actives have a fitted effect of over 40% in size
# How it was run: as §5
# Thyrotropin receptor (Homo sapiens), sequence (P16473 whole entry, looked up): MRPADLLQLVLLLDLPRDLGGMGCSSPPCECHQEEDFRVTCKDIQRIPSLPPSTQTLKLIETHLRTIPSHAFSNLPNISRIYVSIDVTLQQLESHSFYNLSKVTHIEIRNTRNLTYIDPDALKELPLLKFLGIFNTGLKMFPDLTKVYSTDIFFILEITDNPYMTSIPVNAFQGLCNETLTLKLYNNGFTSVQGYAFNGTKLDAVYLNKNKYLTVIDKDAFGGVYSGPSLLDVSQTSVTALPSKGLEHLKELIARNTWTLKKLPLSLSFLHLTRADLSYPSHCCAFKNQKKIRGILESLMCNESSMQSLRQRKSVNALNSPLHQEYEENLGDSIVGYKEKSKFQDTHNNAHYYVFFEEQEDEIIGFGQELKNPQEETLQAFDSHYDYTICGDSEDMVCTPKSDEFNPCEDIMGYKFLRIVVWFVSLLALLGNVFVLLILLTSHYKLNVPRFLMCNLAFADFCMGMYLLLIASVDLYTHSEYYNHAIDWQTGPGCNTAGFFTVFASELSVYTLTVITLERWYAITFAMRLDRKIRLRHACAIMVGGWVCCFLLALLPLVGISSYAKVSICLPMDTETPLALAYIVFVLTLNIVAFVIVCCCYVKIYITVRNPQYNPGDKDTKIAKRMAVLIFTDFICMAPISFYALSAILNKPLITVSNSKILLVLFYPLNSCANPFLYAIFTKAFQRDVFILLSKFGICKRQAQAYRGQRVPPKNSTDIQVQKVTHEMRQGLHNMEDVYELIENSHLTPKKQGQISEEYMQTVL
compound,measurement,setting,value
CCC(Br)(CC)C(=O)NC(N)=O,Potency,[1],inactive
same,Potency,[2],inactive
same,Potency,[3],inactive
same,Potency,[4],inactive
same,Potency,[5],inactive
same,Potency,[6],inactive
same,Potency,[7],inactive
same,Potency,[8],inactive
same,Potency,[9],inactive
same,Potency,[10],inactive
same,max response,[11],5.12%
same,Potency,[12],inactive
same,Potency,[13],inactive
same,Potency,[14],inactive
same,Potency,[15],inactive
O=[N+]([O-])c1cc(C(F)(F)F)cc([N+](=O)[O-])c1Cl,Potency,[1],inactive
same,Potency,[3],inactive
same,outcome,[16],inactive
same,Potency,[17],inactive
same,Potency,[18],61.4 µM (active)
same,"activity change, positive = activation",[19],-42.9%
same,Potency,[4],inactive
same,Potency,[6],inactive
same,Potency,[7],inactive
same,Potency,[8],inactive
same,Potency,[10],inactive
same,Potency,[12],inactive
same,Potency,[13],inactive
same,Potency,[14],inactive
same,Potency,[15],inactive
same,Potency,[20],inactive
CCCC(Cn1cncn1)c1ccc(Cl)cc1Cl (centres undefined),Potency,[1],inactive
same,Potency,[2],inactive
same,Potency,[3],inactive
same,Potency,[18],30.6 µM (active)
same,"activity change, positive = activation",[19],-61.7%
same,Potency,[4],inactive
same,Potency,[5],21.9 µM (active)
same,Potency,[6],inactive
same,Potency,[7],inactive
same,Potency,[11],21.9 µM (active)
same,Potency,[14],inactive
Brc1ccccc1,Potency,[1],inactive
same,Potency,[3],inactive
same,outcome,[16],inactive
same,Potency,[17],inactive
same,Potency,[4],inactive
same,Potency,[5],inactive
same,Potency,[6],inactive
same,Potency,[7],inactive
same,Potency,[8],inactive
same,Potency,[9],inactive
same,Potency,[10],inactive
same,max response,[11],-2.8%
same,Potency,[12],inactive
same,Potency,[13],inactive
same,Potency,[14],inactive
same,Potency,[15],inactive
same,Potency,[20],inactive
O=C(Nc1ccccc1)Nc1cnns1,Potency,[1],inactive
same,Potency,[3],inactive
same,outcome,[16],inactive
same,Potency,[17],inactive
same,"activity change, positive = activation",[19],-23.5%
same,Potency,[4],inactive
same,Potency,[5],27.5 µM (active)
same,Potency,[6],inactive
same,Potency,[7],inactive
same,Potency,[8],inactive
same,Potency,[10],inactive
same,Potency,[11],27.5 µM (active)
same,Potency,[12],inactive
same,Potency,[13],inactive
same,Potency,[15],inactive
same,Potency,[20],inactive
C(=NC1CCCCC1)=NC1CCCCC1,Potency,[1],inactive
same,Potency,[2],inactive
same,Potency,[3],inactive
same,Potency,[18],13.7 µM (active)
same,"activity change, positive = activation",[19],-50.9% and -60.1%
same,Potency,[4],13.9 µM (active) and 12.3 µM (active)
same,Potency,[5],22 µM (active) and 21.9 µM (active)
same,Potency,[6],inactive
same,Potency,[7],12.4 µM (active) and 12.3 µM (active)
same,Potency,[8],19.6 µM (active) and 21.9 µM (active)
same,Potency,[9],19.6 µM (active) and 19.5 µM (active)
same,Potency,[11],17.5 µM (active) and 24.5 µM (active)
same,Potency,[12],22 µM (active) and 34.7 µM (active)
same,Potency,[13],inactive
same,Potency,[14],12.4 µM (active) and 12.3 µM (active)
same,Potency,[15],11 µM (active) and 15.5 µM (active)
Nc1nc(N)nc(N)n1,Potency,[1],inactive
same,Potency,[2],inactive
same,Potency,[3],inactive
same,Potency,[4],inactive
same,Potency,[5],inactive
same,Potency,[6],inactive
same,Potency,[8],inactive
same,Potency,[9],inactive
same,Potency,[10],inactive
same,max response,[11],14.5%
same,Potency,[12],inactive
same,Potency,[13],inactive
same,Potency,[15],inactive
same,Potency,[20],inactive
CC(C)=CCOc1c2occc2cc2ccc(=O)oc12,Potency,[1],inactive
same,Potency,[3],inactive
same,outcome,[16],inactive
same,Potency,[17],inactive
same,Potency,[18],inactive
same,"activity change, positive = activation",[19],-9.71% [at 42.5 µM]
same,Potency,[5],inactive
same,Potency,[6],inactive
same,Potency,[7],inactive
same,Potency,[8],inactive
same,Potency,[9],inactive
same,max response,[11],-18%
same,Potency,[12],inactive
same,Potency,[13],inactive
same,Potency,[14],inactive
same,Potency,[15],inactive
same,Potency,[20],inactive
O=S1OC[C@@H]2[C@H](CO1)[C@]1(Cl)C(Cl)=C(Cl)[C@@]2(Cl)C1(Cl)Cl (some centres undefined),Potency,[1],10.9 µM (active)
same,Potency,[2],43.6 µM (active)
same,Potency,[17],20.1 µM (active)
same,Potency,[6],inactive
same,Potency,[7],inactive
CNP(=O)(OC)Oc1ccc(C(C)(C)C)cc1Cl (centres undefined),Potency,[1],inactive
same,Potency,[2],inactive
same,Potency,[3],inactive
same,Potency,[18],48.6 µM (active)
same,"activity change, positive = activation",[19],-37.4%
same,Potency,[4],inactive
same,Potency,[6],inactive
same,Potency,[7],inactive
same,Potency,[10],inactive
c1cc2ccc3cccc4ccc(c1)c2c34,Potency,[1],7.19 µM (active)
same,Potency,[2],inactive
same,outcome,[16],inactive
same,Potency,[17],inactive
same,Potency,[18],50.9 µM (active)
same,"activity change, positive = activation",[19],-47.4%
same,Potency,[4],inactive
same,Potency,[5],inactive
same,Potency,[6],inactive
same,Potency,[7],inactive
same,Potency,[8],inactive
same,Potency,[9],inactive
same,Potency,[10],inactive
same,max response,[11],-0.186%
same,Potency,[12],inactive
same,Potency,[13],inactive
same,Potency,[14],inactive
same,Potency,[15],inactive
S=C=NCc1ccccc1,Potency,[1],inactive
same,Potency,[2],inactive
same,Potency,[3],inactive
same,Potency,[18],inactive
same,"activity change, positive = activation",[19],-18.1%
same,Potency,[4],inactive
same,Potency,[5],44.1 µM (active)
same,Potency,[6],inactive
same,Potency,[7],inactive
same,Potency,[8],55.5 µM (active)
same,Potency,[9],24.8 µM (active)
same,Potency,[10],inactive
same,Potency,[11],44.1 µM (active)
same,Potency,[13],inactive
same,Potency,[15],inactive
Nc1ccc([N+](=O)[O-])cc1[N+](=O)[O-],Potency,[1],inactive
same,Potency,[2],inactive
same,Potency,[3],inactive
same,Potency,[4],inactive
same,Potency,[6],inactive
same,Potency,[8],inactive
same,Potency,[9],inactive
same,Potency,[10],inactive
same,max response,[11],-23.5%
same,Potency,[12],inactive
same,Potency,[13],inactive
same,Potency,[14],inactive
same,Potency,[15],inactive
same,Potency,[20],inactive
ClCc1ccccc1,Potency,[1],inactive
same,Potency,[3],inactive
same,outcome,[16],inactive
same,Potency,[17],inactive
same,Potency,[4],inactive
same,Potency,[5],inactive
same,Potency,[6],inactive
same,Potency,[7],inactive
same,Potency,[8],inactive
same,Potency,[9],inactive
same,Potency,[10],inactive
same,max response,[11],2.64%
same,Potency,[12],inactive
same,Potency,[13],inactive
same,Potency,[14],inactive
same,Potency,[15],inactive
